PubChem BioAssay (EPA / NIEHS)
Some structures have more than one record in an assay (separate samples or runs), and their calls can disagree. The source made the active and inactive calls. How the source made its calls: active means hit-call score of the fitted dose curve at least 0.9, where 1 is the maximum; inactive means score below 0.9.

Assay: CEETOX_H295R_OHPROG: CeeTox H295R High-throughput Steroidogenesis Assay for OH-Progesterone (OHPROG) (AID 2283435)
Conditions: actives raise or lower the signal
Protocol: CEETOX_H295R is a cell-based, multiplexed-readout assay that uses H295R, a human adrenal gland cell line, with measurements taken at 48 hours after chemical dosing in a 96-well plate.CEETOX_H295R_OHPROG is one of 23 assay component(s) measured or calculated from the CEETOX_H295R assay. It is designed to make measurements of hormone induction, a form of inducible reporter, as detected with absorbance signals by HPLC-MS-MS technology.Data from the assay component CEETOX_H295R_OHPROG was analyzed into 1 assay endpoint. This assay endpoint, CEETOX_H295R_OHPROG, was analyzed with bidirectional fitting relative to DMSO as the negative control and baseline of activity. Using a type of inducible reporter, gain or loss-of-signal activity using HPLC-MS-MS was used to understand synthesis of 17alpha-hydroxyprogesterone in H295R cell line at 48hr of chemical exposure. To generalize the intended target to other relatable targets, this assay endpoint is annotated to the steroid hormone intended target family, where the subfamily is progestagens.
Cell culture and media preparation procedures were conducted in accordance with OECD Test No. 456 guidelines, with minor modifications. H295R cells (ATCC CRL-2128) were expanded for 5 passages and frozen in batches in liquid nitrogen. Prior to the steroidogenesis assay, H295R cells were thawed and passed at least 4 times. The maximum passage was 10. Cells were maintained in a 1:1 mixture of DMEM/F12 supplemented with 5ml/L ITS+ Premix (BD Bioscience) and 12.5 ml/L Nu-Serum (BD Bioscience). After seeding cells into 96-well plates at 50-60% confluency, cells were allowed to adhere overnight. Prior to chemical testing, culture medium was replaced with 175 uL medium containing 10 uM forskolin to stimulate steroidogenesis for 48 hours. Following prestimulation, forskolin medium was replaced with medium containing test chemical solubilized in DMSO (ensuring a final concentration of 0.1% DMSO). Test chemicals were incubated for 48 hours, then the medium was removed and split into 2 vials containing approximately 75uL each, and stored at -80 C prior to hormone analysis. For steroid quantification, media samples were shipped to OpAns, LLC (Durham, NC) on dry ice, and samples were thawed to room temperature prior to liquid-liquid extraction. Steroid hormones were extracted from media samples using methyl tertbutyl ether (MTBE). An extra derivatization with dansyl chloride was included for estrogen (estrone and estradiol) detection only. Steroid hormones were separated by HPLC, eluted using a reverse phase C18 gradient with electrospray positive ionization, followed by quantification by tandem mass spectrometry (MS/MS). Data were acquired on a MassHunter Workstation Acquisition version B03.01 (Agilent Technologies, Inc.) and processed using MassHunter Quantitative Analysis for QQQ. Accuracy was determined for each hormone analyte from 3 standards to determine upper and lower limits of quantification (ULOQ and LLOQ, respectively) using a 7-point standard curve. Precision and accuracy of the extraction and quantification methods were calculated as the percent relative standard deviation (%RSD) of the spiked standards and percent spiked standard recovered, respectively. […] Test medium was removed following chemical exposure, and cell viability was evaluated in the same wells by MTT. MTT procedures were as follows: after removal of test medium, 500 uL of 0.5 mg/ml of 3-[4,5-dimethylthiazol-2-y]2,5-diphenyltetrazoliumbromide solution was added to the cells. Following a 4-hour incubation at 37 C and 5% CO2 to allow formazan-crystal formation, the MTT solution was removed and blue formazan salt crystals were solubilized using 500uL anhydrous isopropanol with shaking for 20 minutes. Absorbance was read at 570 and 650nm using a Packard Fusion microplate reader. Background correction of absorbance units was used to determine percent change relative to controls. […]

**Q.** Which outcome does the source give for `O=C(c1ccc(OCCN2CCCCC2)cc1)c1c(-c2ccc(O)cc2)sc2cc(O)ccc12` here?
**A.** inactive

**Q.** For `CC/C(=C(\c1ccccc1)c1ccc(OCCN(C)C)cc1)c1ccccc1`, which outcome is on record?
**A.** inactive

**Q.** What about the AC50 of the same compound?
**A.** 0.161 µM (active)

**Q.** Which AC50 does the source give for `CCCCCCCCCCCCN1CCOCC1` here?
**A.** 1.86 µM (active)

**Q.** With `c1coc(CNc2ncnc3nc[nH]c23)c1` as the compound, how does the outcome read?
**A.** inactive

**Q.** With `O=C(OCc1ccccc1)c1ccccc1O` as the compound, how does the AC50 read?
**A.** 50 µM (active)

**Q.** Which AC50 does the source give for `CC(=O)c1ccc2ccccc2c1` here?
**A.** 50 µM (active)

**Q.** For `c1ccc(OCCOc2ccccc2)cc1`, which AC50 is on record?
**A.** 36.9 µM (active)

**Q.** For `OCC=Cc1ccccc1`, which outcome is on record?
**A.** inactive

**Q.** Which outcome does the source give for `CC(=N[Si](C)(C)C)O[Si](C)(C)C` here?
**A.** inactive

**Q.** For `C#C[C@]1(O)CC[C@H]2[C@@H]3CCc4cc(O)ccc4[C@H]3CC[C@@]21C`, which outcome is on record?
**A.** inactive

**Q.** For `CC(=O)C1=C(C)[C@@H]2C[C@@]3(C1)[C@H](C)CC[C@H]3C2(C)C`, which outcome is on record?
**A.** inactive

**Q.** Which outcome does the source give for `CCCCCC(=O)O[C@]1(C(C)=O)CC[C@H]2[C@@H]3CCC4=CC(=O)CC[C@]4(C)[C@H]3CC[C@@]21C` here?
**A.** inactive

**Q.** For `COc1ccc2[nH]cc(CCNC(C)=O)c2c1`, which AC50 is on record?
**A.** 3.07 µM (active)

**Q.** With `CC=CC(=O)C1=C(C)C=CCC1(C)C` as the compound, how does the outcome read?
**A.** inactive

**Q.** With `CCCc1ccc(O)cc1` as the compound, how does the outcome read?
**A.** inactive

**Q.** For `CC(C)(C)c1cccc(O)c1`, which outcome is on record?
**A.** inactive

**Q.** With `OCCCO` as the compound, how does the outcome read?
**A.** inactive

**Q.** With `C[C@]12CC[C@@H]3c4ccc(O)cc4CC[C@H]3[C@@H]1CC[C@@H]2O` as the compound, how does the outcome read?
**A.** inactive
